Assay outcomes from PubChem BioAssay.
DAX1 inh-1: inhibitors of DAX1 repression of SF-1 activated StAR promoter; HEK293T StAR-luciferase reporter, SF-1/DAX-1 repression relief; inhibition, % at 6.8 µM; 1.1% of 370,000 active;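 active = inhibition above the mean over all tested compounds plus 3 SD, cut at about 3.6% in these data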;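 also: higher inhibition means more luminescence from relief of DAX-1 repression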
DAX1 inh-2: inhibits human nuclear receptor DAX1; P51843; HEK293 Gal4-DAX1 luciferase reporter, luminescence; inhibition, % at 6.75 µM; 0.99% of 340,000 active;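 active = inhibition above the mean over all tested compounds plus 3 SD, cut at about 4.2% in these data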;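 also: inhibition shows as a rise in luminescence from relieved DAX1 repression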
Target sequence (P51843 207-470 limits assumed): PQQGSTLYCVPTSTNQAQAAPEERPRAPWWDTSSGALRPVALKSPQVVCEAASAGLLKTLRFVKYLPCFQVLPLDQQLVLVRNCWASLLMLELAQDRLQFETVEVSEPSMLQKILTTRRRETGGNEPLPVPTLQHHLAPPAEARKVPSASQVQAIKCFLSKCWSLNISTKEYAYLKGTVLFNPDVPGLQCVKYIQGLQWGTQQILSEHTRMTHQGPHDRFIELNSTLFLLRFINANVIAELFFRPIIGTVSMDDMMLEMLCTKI
ssDAF12 agonist: S. stercoralis DAF-12 activation, primary screen; HEK293 ssDAF-12/GRIP1 lit1-tk-luc reporter, luminescence; % of 3 µM dafachronic acid response; activation, % at 6.8 µM; 1% of 370,000 active; AID 652126;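 active = activation above the mean over all tested compounds plus 3 SD, cut at about 0.9% in these data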
hcDAF-12 act: H. contortus DAF-12 activation, primary screen | HEK293 hcDAF-12 lit1-tk-luc reporter, luminescence; 0% DMSO, 100% Δ7-dafachronic acid | activation, % at 6.8 µM | 1.4% of 370,000 active | AID 652067;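 active = activation above the mean of all tested compounds plus 3 SD, cut at about 5.5% in these data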
hgDAF-12 ag: hgDAF-12 agonism, primary luciferase screen. AID 687014. 1.8% of 370,000 active. activation, % at 6.8 µM. HEK293 GAL4-hgDAF12 UAS-luciferase reporter, agonist luminescence; normalized to butyrate control;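 active = activation above a cutoff set at the mean of all screened compounds plus 3 SD, cut at about 10% in these data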
Each line names hits and unclear results; the compound was inactive in the other large screens. Shown are actives, neighbours in structure and some others; about 4.1% of the full set was active somewhere.

O=c1cc(-c2ccccc2)oc2ccc(Cl)cc12	DAX1 inh-1 3.9
N#Cc1ccc(OCc2nnc(SCC(=O)c3ccccc3)n2-c2ccccc2)cc1	none
CN[C@H]1C[C@H]2c3[nH]c4cccc(-c5cccc(F)c5)c4c3CCN2C(=O)[C@H]1[C@H](C)O	none (no result: DAX1 inh-2)
CCOc1cc(CNc2ccc3c(c2)CCC3)ccc1O	ssDAF12 agonist 1.2
CSc1nc2ccc(NC(=O)c3cccs3)cc2s1	hgDAF-12 ag 10.6
CC(=O)Nc1cccc(OCC(=O)Nc2sccc2C(N)=O)c1	hgDAF-12 ag 12.2
CCCOC(=O)c1ccc(NC(=O)COC)cc1	none
COc1cccc(/C=C2\SC(=S)N(N3C(=O)CCCC3=O)C2=O)c1	DAX1 inh-2 5.7
CC(C)C(C(=O)NCc1ccccc1)N1CCN(CCN2CCOCC2)CC1 (centres undefined)	none (no result: DAX1 inh-2)
O=C(Nn1c(-c2ccc(Br)cc2)nc2ccccc2c1=O)c1ccncc1	hgDAF-12 ag 13
Fc1cccc(Cn2ccc3ccc(-c4ccc5ccn(Cc6cccc(F)c6)c5c4)cc32)c1	none (no result: DAX1 inh-2)
CC(=O)N1CCc2cc(S(=O)(=O)NCCC(=O)NCc3ccc(Cl)cc3)ccc21	none (no result: DAX1 inh-2)
Cn1cnnc1SCC(=O)c1c[nH]c2ccccc12	none
CCOC(OCC)c1cc2ccccc2cn1	ssDAF12 agonist 2.2
COc1ccccc1-c1noc(-c2ccncc2)n1	none
Cn1nc(N)c2ncc(-c3ccc(Cl)cc3)nc21	hgDAF-12 ag 11
CCN(CCn1cccn1)C(=O)c1cc(COc2ccc(F)c(F)c2)on1	none
CC(=O)N1CCc2cc(S(=O)(=O)NC3CCN(C(=O)C(C)(C)C)CC3)ccc21	none (no result: DAX1 inh-2)
CCC(O)(c1ccc(NC(=O)OC(C)(C)C)cc1)c1cc(OC)cc(OC)c1 (centres undefined)	none (no result: DAX1 inh-2)
COc1ccccc1NC(=O)NC(N)=O	DAX1 inh-2 4.3
CCCCCCOc1ccc(/C(N)=N/O)cc1	hgDAF-12 ag 11
COc1ccc(NC(=O)N(C)C[C@H]2OCc3cn(nn3)CCCC(=O)N([C@H](C)CO)C[C@@H]2C)cc1	none (no result: DAX1 inh-2)
N/C(=N\NC(=O)Nc1ccc(Cl)cc1)c1ccccn1	hcDAF-12 act 5.6
O=C(Nc1csc([N+](=O)[O-])c1)Nc1ccccc1Cl	none
COc1ccc(OCC(=O)C2CC2)c(C#N)c1	DAX1 inh-2 7.2
c1ccc(-c2ccc3nnnn3n2)cc1	none
COc1ccc(-c2noc(-c3ccc(Cl)cc3[N+](=O)[O-])n2)cc1OC	hcDAF-12 act 5.7
O=c1cc(N2CCN(c3cccc(Cl)c3Cl)CC2)[nH]c(=O)n1C1CCCCC1	none (no result: DAX1 inh-1, DAX1 inh-2)
OCCC(N1CCOCC1)C(O)(c1ccccc1)c1ccccc1 (centres undefined)	none (no result: DAX1 inh-2)
CCOC(=O)C1=CCN(S(=O)(=O)c2ccc(Cl)cc2)C1c1cccc(F)c1 (centres undefined)	none (no result: DAX1 inh-2)
CC(=O)C(C(c1ccccc1)N1CCCc2ccccc21)N1CCOCC1 (centres undefined)	ssDAF12 agonist 1.1
C/C(=C\C(=O)Nc1cscc1C)C(=O)O	ssDAF12 agonist 1.1
CC(=O)Nc1sc2c(c1-c1nc(-c3ccccc3)cs1)CCN(C(C)C)C2	hcDAF-12 act 6.3 (no result: DAX1 inh-1, DAX1 inh-2)
Cc1cc(NS(=O)(=O)c2ccc(NC(=O)Cc3ccccc3)cc2)no1	none (no result: DAX1 inh-2)
CCOc1ccc(-n2c(COc3ccc(Cl)cc3)nnc2SCC(=O)Nc2ccc(OCc3ccccc3)cc2)cc1	none (no result: DAX1 inh-2)
CCCc1cc(C(=O)Nc2cc(OC)ccc2OC)cs1	ssDAF12 agonist 1.2
Clc1ccc(Cl)c(-c2nn3c(COc4ccccc4)nnc3s2)c1	ssDAF12 agonist 1.4
CC1CCCN(C(=S)Nc2ccc(Nc3ccccc3)cc2)C1 (centres undefined)	ssDAF12 agonist 1.3, hgDAF-12 ag 11 (no result: DAX1 inh-2)
CC#CCc1cc2ccccc2c(=O)o1	DAX1 inh-2 4.6
O=C(NCC(c1ccco1)N1CCCCC1)c1cc2c(s1)CCCC2 (centres undefined)	DAX1 inh-1 4.2
CCN(CC)c1ccc(C(=S)NCc2ccccc2)cc1	DAX1 inh-2 7.3
O=C(CSc1nc2ccccc2s1)NC(=O)NCc1ccco1	ssDAF12 agonist 1.4
O=C(c1cc(COc2ccc(F)cc2Cl)on1)N1C[C@H]2CC[C@H]1C2	none
Cc1c(NC(=O)C2CCCN(S(=O)(=O)c3ccc(Br)s3)C2)c(=O)n(-c2ccccc2)n1C (centres undefined)	none (no result: DAX1 inh-2)
Cc1cccc(NC(=O)C2CCCN2S(=O)(=O)c2cccnc2)c1C (centres undefined)	none (no result: DAX1 inh-2)
O=[N+]([O-])c1ccc(N/N=C/c2ccccc2)c(F)c1	hgDAF-12 ag 12
CN1[C@@H](Cc2ccccc2)COc2cccc(N3CCSCC3)c2S1(=O)=O	none (no result: DAX1 inh-2)
CN(CCCN1CCOCC1)C(=O)c1cc(COc2ccc(F)cc2F)on1	none
CCOC(=O)c1[nH]c2c(c1C)C(=O)CC(c1ccc(F)cc1)C2 (centres undefined)	ssDAF12 agonist 1.2
O=C(COc1ccccc1)NCC(c1ccco1)N1CCN(c2ccccc2)CC1 (centres undefined)	hgDAF-12 ag 12
c1ccc2c(c1)cnc1ccccc12	none
CCOC(=O)c1c(CSC(=N)N)n(-c2ccccc2)c2cc(Br)c(OC(C)=O)cc12	DAX1 inh-2 4.3
Cc1cc(N)n(-c2ccc([N+](=O)[O-])cc2)n1	none
F[B-](F)(F)c1cncnc1	none (no result: DAX1 inh-2)
Cc1ccn2c(NC3CCCCC3)c(C)nc2c1	DAX1 inh-2 5.1
O=C(Nc1ccc(C(F)(F)F)cc1)OC1CC2CC1[C@H]1CCCCN1[C@H]2Cc1ccccc1 (some centres undefined)	none (no result: DAX1 inh-2)
O=c1[nH]c2cccnc2c2ccsc12	DAX1 inh-2 5.9
CC(C)(C)C1(O)CC(C(F)(F)F)=NN1C(=O)CCCc1ccccc1 (centres undefined)	DAX1 inh-2 4.6
CCCC/C=C1/[C@H](c2ccccc2)N(C)C2=N[C@H](c3ccccc3)CC(=O)N21	none (no result: DAX1 inh-1, DAX1 inh-2)
CSc1nc(N)nc(C2CC2)n1	DAX1 inh-2 4.8
Cn1ccsc1=NC(=O)c1cccc(C#N)c1	DAX1 inh-2 4.5
CC1(C)CC(C(=O)NCCC(c2ccccc2)c2ccco2)CCO1 (centres undefined)	none
COC(=O)[C@H](C(C)C)N(CCc1cn(CC2CCCCC2)nn1)S(=O)(=O)c1ccc(F)cc1Br	none (no result: DAX1 inh-2)
Cc1ccc(C)c(NC(=S)N(C)CCO)c1	DAX1 inh-2 4.8
CSc1cccc(NC(=O)/C=C/c2ccccc2)c1	none
CCCCOc1ccc(C(=O)NCCc2ccccc2)cc1	ssDAF12 agonist 1.1
COc1ccc(CCNC(=O)c2ccccc2)cc1	none
COc1ccc(NC(=O)CCCc2ccccc2)cc1OC	DAX1 inh-2 4.2
COC(=O)C(Cc1ccccc1)NC(=O)c1ccc(C)cc1 (centres undefined)	ssDAF12 agonist 1.3
NC(N)=NC(=O)c1nc(Cl)c(N2CCCCCC2)nc1N	hgDAF-12 ag 13
C[C@H]1CCC/C=C/[C@@H]2C[C@H](O)C[C@H]2[C@H](O)[C@H](S(=O)c2ccc(O)cc2)CC(=O)O1 (some centres undefined)	DAX1 inh-1 6.3
COC(=O)c1ccsc1NS(C)(=O)=O	none (no result: DAX1 inh-2)
O=C(Cc1c[nH]c2ccccc12)Nc1nc2ccccc2[nH]1	ssDAF12 agonist 1.9
COc1cc(Cl)ccc1OCc1cc(C(=O)N(C)Cc2nnc(C)o2)no1	none
COc1cccc(C2=NNC(=NCc3ccccc3)SC2)c1	hgDAF-12 ag 13.1
